The structures appear in SMILES notation. Among all 370,000 compounds or so, about 4,700 (1.3%) were called active. For the sample, actives were picked, then their nearest neighbours and some compounds at random. A number with no mark means an inactive call.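 Rule for the calls: active = inhibition above the plate cutoff, the mean of all test compounds on that plate plus 3 SD (cut at about 35% in these data); inactive = the rest.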

This test can be described thus: small molecules binding CAG repeat RNA – biochemical, fluorescence, primary screen (AID 651821).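 Note: 0% = DMSO alone and 100% = 100 µM mitoxantrone as full dye displacement; higher means more dye released from RNA so lower well fluorescence.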 Conditions: r(CAG) RNA repeat, TO-PRO-1 dye displacement fluorescence; at 3 µM; stronger effect = higher value.
Broadly, the inhibition is the relative decrease from the control value, in per cent. `Brc1ccc2nc(-c3ccccc3)c(Cc3ccccc3)n2c1`: the inhibition was 13.1%.

Regarding `COc1ccc(-n2c(SCC(=O)NC3CCCC3)nnc2-c2ccncc2)cc1`, the inhibition was 3.34%.

Regarding `CC(C)(C)c1ccc(S(=O)(=O)NC(=O)C2(C)CCN2C(=O)CC2CC2)cc1` (stereo not drawn), the inhibition is 5.41%.

As for `O=C(CN(c1cc(C(F)(F)F)ccc1Cl)S(=O)(=O)c1ccccc1)NCc1cccnc1`, the inhibition is -7.03%.

As to `Cc1ccc(C(=O)Nc2ccccc2-c2ccccc2)cc1S(=O)(=O)Nc1ccccc1`, the inhibition is 17.1%.

Take `CCCOc1ccc(Oc2c(Cl)cnn(Cc3cccc4ccccc34)c2=O)cc1`: the inhibition was 6.74%.

Regarding `N#Cc1c(-c2ccccc2)cc(-c2ccccc2)nc1SCC(=O)O`, the inhibition was 55% (active).

`N#Cc1ccccc1CN1C(=O)S/C(=C/c2cccn2-c2cccc(C(=O)O)c2)C1=O`: the inhibition was 58.4% (active).

Consider `COC(=O)Cc1nnn2c1[C@H](C)[C@H](c1ccccc1Br)OCC2`, for which the inhibition was 2.7%.

Turning to `Cc1nnc(SC(C(=O)Nc2cc(Cl)cc(Cl)c2)c2ccccc2)[nH]c1=O` (stereo not drawn), the inhibition is 80.2% (active).

As for `C=C(C)CNC(=S)Nc1ccc(S(=O)(=O)Nc2cnc3ccccc3n2)cc1`, the inhibition was 19.2%.

Consider `CCCC[C@H](C(=O)N(CC)c1ccccc1)[C@@H](O)c1ccc2ccccc2c1`, for which the inhibition was 4.92%.

In the case of `COc1ccc(CN2C(=O)C(C)S/C2=N/N=C/c2ccco2)cc1` (stereo not drawn), the inhibition was 0.84%.

Turning to `CN1C(=O)C(Br)(Br)CC1c1cccnc1` (stereo not drawn), the inhibition was 1.36%.

As to `C[C@@H]1CN([C@H](C)CO)C(=O)CCCn2cc(nn2)CO[C@H]1CN(C)C(=O)Nc1ccc(N2CCCCC2)cc1`, the inhibition was 9.11%.

On to `COCCN(Cc1ccccc1)C(=O)Cc1ccc(S(=O)(=O)N2CCOCC2)s1`, for which the inhibition was 0.74%.

`CCC(c1ccc(NC(=O)OC(C)(C)C)cc1)c1cc(OC)cc(OC)c1` (stereo not drawn): the inhibition is 3.19%.

As for `Cc1ccc(S(=O)(=O)N(C)C)cc1NC(=O)/C=C/c1cccs1`, the inhibition was 0.22%.

As to `COC(=O)c1c(NC(=O)CSc2nncs2)sc2c1CCCCC2`, the inhibition was 0.27%.

On to `COC(=O)c1ccc(COc2ccc(/C=C/C(=O)c3ccc(OC)c(CSCC(=O)O)c3)cc2OC)cc1`, for which the inhibition was 43.7% (active).

Turning to `O=C(c1cccc(C(F)(F)F)c1)N1CC[C@H]2[C@H](CCCN2Cc2cc(F)cc(F)c2)C1`, the inhibition was -2.78%.

Consider `O=C(N/N=C/c1cc([N+](=O)[O-])ccc1O)/C(=C\c1cccs1)NC(=O)c1ccccc1`, for which the inhibition is 32.3%.

With `COc1ccc(C(=O)/C=C/c2ccc(-c3ccccc3)cc2)cc1CSCC(=O)O`, the inhibition was 63.2% (active).

Turning to `COc1cc(/C=C2/C(=O)NN(c3cccc(Cl)c3)C2=O)cc(Br)c1O`, the inhibition is 64% (active).

`CC(=O)Nc1cnc(-c2ccc(O)cc2C)cn1`: the inhibition was 1.38%.

As to `Cc1ccc(-c2nc3ccc(Br)cn3c2Cc2ccccc2C(F)(F)F)cc1`, the inhibition was 30.3%.

For `CCOC(=O)Cn1c2c(n(-c3ccc(F)cc3)c1=O)C=C(c1ccccc1)[C@@H](C)C(C(=O)N(C)C1CCCCC1)=C2`, the inhibition is 7.36%.

On to `CCOC(=O)c1cccc(NC(=O)CN(C)S(=O)(=O)c2ccc(-c3cocn3)s2)c1`, for which the inhibition is 2.95%.

With `Cc1ccc(-c2csc(C(C#N)=C(O)CN3CCN(C(=O)c4ccco4)CC3)n2)cc1`, the inhibition is 42.8% (active).

Take `CCN1CCN(C(=O)N[C@@H](C(=O)N[C@@H]2C(=O)N3C(C(=O)O)=C(CSc4nnnn4C)CS[C@H]23)c2ccc(O)cc2)C(=O)C1=O`: the inhibition is 8.44%.

For `CC1CCN(C(=O)c2ccccc2NC(=O)Cc2ccccc2)CC1`, the inhibition is -6.63%.

Regarding `COC(=O)c1c(C)oc2ccc(N(C(=O)Oc3ccccc3)S(=O)(=O)c3ccccc3)cc12`, the inhibition is 5.17%.

As for `CCN(CC)C(=O)CC[C@H]1CC[C@]2(CCCN(Cc3ccc(Cl)cc3)C2)O1`, the inhibition was -2.21%.

In the case of `Cc1ccc(CNC(=O)C2CCN(S(=O)(=O)c3ccc4nc5c(c(C(=O)O)c4c3)CC(C)CC5)CC2)cc1` (stereo not drawn), the inhibition is 51.8% (active).

Consider `CCOC(=O)c1csc(NC(=O)C2CCCN(S(=O)(=O)c3ccc(Cl)s3)C2)n1` (stereo not drawn), for which the inhibition was 3.09%.

On to `Cc1ccc2c(CN3CCN(S(=O)(=O)c4ccccc4C(F)(F)F)CC3)cc(=O)oc2c1`, for which the inhibition was 10%.

For the compound `O=C(COC(=O)c1ccc(O)cc1O)NNC(=O)c1cccs1`, the inhibition was 1.41%.

With `CCC(=O)Nc1ccc2c(c1)C(=O)N(C)[C@@H]1CC[C@@H](CC(=O)NCCc3ccccc3)O[C@H]1CO2`, the inhibition was 0.85%.

In the case of `COCc1nnc(NC(=O)CS(=O)(=O)Cc2ccccc2)s1`, the inhibition was 4.38%.

Turning to `CC1=C(C(=O)Nc2cc(C)ccn2)C(c2cnn(C)c2)C2=C(CC(c3ccccc3)CC2=O)N1` (stereo not drawn), the inhibition was -6.66%.

As to `CN(Cc1ccccc1)S(=O)(=O)c1nnc(NC(=O)c2ccccc2F)s1`, the inhibition is 54.3% (active).

In the case of `COCc1cc(C(C)=O)ccc1OC`, the inhibition is 3.9%.

For the compound `COc1ccccc1OCCn1c(SCC(N)=O)nc2ccccc21`, the inhibition was 1.66%.

For `COc1ccc(OC)c(NC(=O)CSc2nc(N)c(-c3ccccc3)c(=O)[nH]2)c1`, the inhibition is 4.81%.

`COc1ccc2[nH]c3c(C)c4cc[n+](C)cc4c(C)c3c2c1`: the inhibition is 39.2% (active).

Regarding `CCc1ccccc1OCC(=O)Nc1ccc(C)c(S(=O)(=O)N2CCCCCC2)c1`, the inhibition was 3.67%.

Regarding `CC(=O)Nc1ccc(S(=O)(=O)N(CCc2ccccc2)CC(=O)N/N=C/c2ccc(C(=O)O)cc2)cc1`, the inhibition is 40.4% (active).

In the case of `COc1ccc(-n2c(SCC(=O)Nc3ccc(C)c(Cl)c3)nc3ccccc3c2=O)cc1`, the inhibition is 16.1%.

On to `CCC(Oc1ccccc1C)C(=O)Nc1ccc(S(=O)(=O)Nc2cc(C)on2)cc1` (stereo not drawn), for which the inhibition was 20.8%.

Turning to `CN1C(=O)c2cc(NS(C)(=O)=O)ccc2OC[C@@H]2O[C@@H](CC(=O)NCc3ccc(-c4ccccc4)cc3)CC[C@H]21`, the inhibition is 4.86%.

Consider `Cc1ccc(OCC(=O)Nc2ccc(C(=O)O)cc2NC(=O)COc2ccc(C)c(C)c2)cc1C`, for which the inhibition is 19.4%.

Turning to `Cc1cc(C)cc(OCC(=O)NCc2cc(C)nc3ccccc23)c1`, the inhibition is -3.64%.

For `COc1ccc2c(C)c(CCC(=O)NC3CC3)c(=O)oc2c1C`, the inhibition is -3.01%.

On to `COc1ccc(N(CC(=O)Nc2ccc(C)cc2C)S(=O)(=O)c2ccccc2[N+](=O)[O-])c(OC)c1`, for which the inhibition is 7.1%.

With `COC(=O)c1cccc(N(C(=O)c2ccco2)C(C(=O)NC2CCCC2)c2ccco2)c1` (stereo not drawn), the inhibition was -6.24%.

Turning to `CCc1ccccc1NC(=O)CSc1nnc(-c2cccs2)o1`, the inhibition is -0.17%.

With `C/C=C/C(=O)OCC(=O)Nc1ccc(F)cc1Cl`, the inhibition is 4.85%.

Consider `COc1cccc(CNC(=O)[C@H]2CCCN2C(=O)[C@H]2CCCN2C(=O)c2cc(F)cc(F)c2)c1`, for which the inhibition is -1.44%.

Turning to `Cc1ccccc1CS(=O)(=O)Cc1ccc(C(=O)Nc2ccc(Cl)cc2)o1`, the inhibition is 6.61%.

As for `CC(=O)N1CCC(C(=O)Nc2nc(-c3ccccc3)ns2)CC1`, the inhibition is 6.24%.

For the compound `Nc1nc2c(ncn2[C@@H]2O[C@H](C(=O)N[C@H](Cc3ccccc3)C(=O)NCC3CCCCC3)[C@@H](O)[C@H]2O)c(=O)[nH]1`, the inhibition was 6.66%.

With `Cc1cc(O)c(NC(=O)c2ccc(C)c([N+](=O)[O-])c2)cc1C`, the inhibition was 4.43%.

Consider `COc1ccc(-c2cc(=O)oc3cc(OCC(=O)N[C@@H](Cc4c[nH]c5ccccc45)C(=O)O)ccc23)cc1`, for which the inhibition is 55.5% (active).

In the case of `c1ccc(Cc2c(-c3ccco3)nc3c4ccccc4ccn23)cc1`, the inhibition was 13.8%.

Take `CCOc1ncccc1C(=O)Nc1ccc(S(=O)(=O)Nc2nc(C)cc(C)n2)cc1`: the inhibition is 16.8%.

For `Cc1cc2nc3c(=O)[nH]c(=O)nc-3n(C[C@H](O)[C@H](O)[C@H](O)CO)c2cc1C`, the inhibition was -477%.

As to `O=C(Nn1c(SCc2ccc([N+](=O)[O-])cc2)nc2ccccc2c1=O)c1ccc(F)cc1`, the inhibition was 25.7%.

Turning to `CCOc1ccc(-n2c(SCC(=O)Nc3cc(C(=O)O)ccc3Cl)nc3ccccc3c2=O)cc1`, the inhibition is 46.3% (active).

Regarding `O=C1CCC2(CCC(c3ccc(Cl)cc3)CC2)N1CCO` (stereo not drawn), the inhibition was 0.01%.

For the compound `COc1ccc(CSc2nnc(SCC(=O)Nc3ccccc3C(F)(F)F)s2)cc1`, the inhibition was 0.71%.

In the case of `NNc1cccc(C=Cc2ccccc2)cc1=O`, the inhibition was 40.1% (active).

Turning to `Cc1nnc(SCC(=O)NCc2cccs2)[nH]c1=O`, the inhibition was 1.73%.

Regarding `CC(=O)O[C@@]1(C(C)=O)CCC2[C@H]3C=C(C)C4=CC(=O)CC[C@@]4(C)C3CC[C@]21C` (stereo partly drawn), the inhibition is 1.96%.

With `Cc1cc(C)cc(Oc2c(C(F)(F)F)oc3cc(OCC(=O)O)ccc3c2=O)c1`, the inhibition was 44.4% (active).

On to `O=C(Nc1ccc(S(=O)(=O)Nc2nccs2)cc1)c1cc(-c2ccncc2)nc2ccccc12`, for which the inhibition was 47.9% (active).

In the case of `CC(C)CNc1cccc2c1S(=O)(=O)N[C@H](C)CO2`, the inhibition was 2.72%.

`Cc1cccc(CS(=O)(=O)c2ncc(Cl)c(C(=O)Nc3ccc(F)cc3)n2)c1`: the inhibition is 2.26%.

`CSc1nc(-c2ccccc2)nc(C(Cl)Cl)n1`: the inhibition was -0.59%.

As to `COc1cc(C(=S)NC2CCCCC2)ccc1O`, the inhibition is 4.7%.

In the case of `CC(=O)c1cc(-c2ccc3ccccc3c2)c(=O)n2c1CCC2`, the inhibition was 5.03%.

As for `Cc1noc(C)c1NC(=O)Nc1ccc2c(c1)C(=O)N([C@H](C)CO)C[C@H](C)[C@H](CN(C)Cc1ccncc1)OCCCC[C@@H](C)O2`, the inhibition is 6.45%.

With `COC(=O)c1ccc(NC(=O)c2ccccc2NS(=O)(=O)c2ccccc2)cc1`, the inhibition was 74.1% (active).

With `O=C(CSc1nnc(-c2ccccn2)n1-c1ccccc1)Nc1ccc2cn[nH]c2c1`, the inhibition is 3.05%.
